Results reported in PubChem BioAssay (NCATS).
Inconclusive results are not listed. Activity calls are given as the source filed them. Unless noted, calls follow the shape of the dose curve; as a rule, active = well fitted curve in the direction sought with a large enough effect; inconclusive = small, poorly fitted or top-dose-only effect, or another doubt; inactive = no such curve, though single readings can be large; an effect the other way counts as inactive or inconclusive.

Assays:
[1] = S16 Schwann cell viability assay (CellTiter-Glo assay) (AID 624031); conditions: S16 rat Schwann cells viability, 24 h; series mostly up to 25.7 µM;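 also: native untransfected S16 rat Schwann cells; cellular ATP luminescence as a viability measure; nearly all actives have a fitted effect of over 70% in size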
Summary of the method: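 Following overnight culture in 10% FBS DMEM, parental S16 rat Schwann cells are dosed for 24 h at 37 °C. Viability is read as CellTiter-Glo luminescence and expressed as % activity relative to DMSO (0%) and no-cell wells.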

[2] = S16 Schwann cell PMP22 intronic element beta-lactamase assay (AID 624044; calls by dose curve; also: nearly all actives have a fitted effect of over 15% in size); conditions: S16 rat Schwann cells, PMP22 element beta-lactamase FRET, 24 h; series mostly up to 17.1 µM
Summary of the method: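 Beta-lactamase reporter under a PMP22 intronic regulatory element in stable S16 rat Schwann cells; 24 h compound exposure. 460 nm blue signal normalized between DMSO (0%) and potassium clavulanate, with 535 nm FRET tracking viability; curves classed by r2 and response.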

[3] = molecular target: Glutathione peroxidase 1 (Homo sapiens) (UniProt P07203); test: Primary qHTS Assay for Inhibitors of Recombinant Selenoprotein Glutathione Peroxidase 1 (GPX1) (AID 1845191); conditions: recombinant GPX1, GR-coupled NADPH fluorescence, 15 min; series mostly up to 48.8 µM; also: nearly all actives have a fitted effect of over 65% in size
Glutathione peroxidase 1 (Homo sapiens), sequence (P07203 whole entry, looked up): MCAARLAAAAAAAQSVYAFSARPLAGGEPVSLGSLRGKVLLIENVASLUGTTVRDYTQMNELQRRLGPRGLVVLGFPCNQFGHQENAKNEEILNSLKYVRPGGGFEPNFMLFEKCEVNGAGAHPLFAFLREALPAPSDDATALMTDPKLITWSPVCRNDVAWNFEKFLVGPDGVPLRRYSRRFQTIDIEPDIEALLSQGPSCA
Summary of the method: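 GR-coupled readout: NADPH consumption tracked by fluorescence, ex 340/em 450 nm, at t=0 and after 15 min at RT. Final mix 10 nM GPX1, 1 mM GSH, 0.5 mM CHP, 0.5 mM NADPH, 100 nM GR, 0.01% BSA, following 30 min enzyme–compound preincubation.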

ATS95 = test: qHTS profiling for inhibitors of Plasmodium falciparum proliferation (AID 504749); also: nearly all actives have a fitted effect of over 60% in size; conditions: P. falciparum in erythrocytes, SYBR Green DNA, 72 h; series mostly up to 12.8 µM
Summary of the method: (§1)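 SYBR Green fluorescence (ex 485 nm, em 535 nm) reports parasite DNA after 72 h compound exposure of infected red cells at 0.3% parasitemia, 2.5% hematocrit; signal normalized to 0.29 uM artemisinin and vehicle wells.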

CP203 = test: as above; conditions: P. falciparum in erythrocytes, SYBR Green DNA, 72 h; series mostly up to 12.8 µM
Summary of the method: as §1

CP211 = test: as above; conditions: P. falciparum in erythrocytes, SYBR Green DNA, 72 h; series mostly up to 12.8 µM
Summary of the method: as §1

CP215 = test: as above; conditions: P. falciparum in erythrocytes, SYBR Green DNA, 72 h; series mostly up to 28.7 µM
Summary of the method: as §1

CP217 = test: as above; conditions: P. falciparum in erythrocytes, SYBR Green DNA, 72 h; series mostly up to 12.8 µM
Summary of the method: as §1

CP237 = test: as above; conditions: P. falciparum in erythrocytes, SYBR Green DNA, 72 h; series mostly up to 12.8 µM
Summary of the method: as §1

CP252 = test: as above; conditions: P. falciparum in erythrocytes, SYBR Green DNA, 72 h; series mostly up to 12.8 µM
Summary of the method: as §1

CP315 = test: as above; conditions: P. falciparum in erythrocytes, SYBR Green DNA, 72 h; series mostly up to 12.8 µM
Summary of the method: as §1

CP325 = test: as above; conditions: P. falciparum in erythrocytes, SYBR Green DNA, 72 h; series mostly up to 12.8 µM
Summary of the method: as §1

CP335 = test: as above; conditions: P. falciparum in erythrocytes, SYBR Green DNA, 72 h; series mostly up to 12.8 µM
Summary of the method: as §1

GB4 = test: as above; conditions: P. falciparum in erythrocytes, SYBR Green DNA, 72 h; series mostly up to 12.8 µM
Summary of the method: as §1

N140 = test: as above; conditions: P. falciparum in erythrocytes, SYBR Green DNA, 72 h; series mostly up to 12.8 µM
Summary of the method: as §1

P93_24 = test: as above; conditions: P. falciparum in erythrocytes, SYBR Green DNA, 72 h; series mostly up to 12.8 µM
Summary of the method: as §1

SC27B = test: as above; conditions: P. falciparum in erythrocytes, SYBR Green DNA, 72 h; series mostly up to 12.8 µM
Summary of the method: as §1

TAB109 = test: as above; conditions: P. falciparum in erythrocytes, SYBR Green DNA, 72 h; series mostly up to 12.8 µM
Summary of the method: as §1

[4] = molecular target: Dual specificity protein kinase CLK4 (Homo sapiens) (UniProt Q9HAZ1); test: qHTS Assay for Inhibitors of CDC-like Kinase 4 (ADP-FP Assay) (AID 1795); conditions: Transcreener ADP fluorescence polarization; series mostly up to 50 µM; also: nearly all actives have a fitted effect of over 60% in size; also: potency is read from the fitted curve at half-maximal effect
Dual specificity protein kinase CLK4 (Homo sapiens), sequence (Q9HAZ1 whole entry, looked up): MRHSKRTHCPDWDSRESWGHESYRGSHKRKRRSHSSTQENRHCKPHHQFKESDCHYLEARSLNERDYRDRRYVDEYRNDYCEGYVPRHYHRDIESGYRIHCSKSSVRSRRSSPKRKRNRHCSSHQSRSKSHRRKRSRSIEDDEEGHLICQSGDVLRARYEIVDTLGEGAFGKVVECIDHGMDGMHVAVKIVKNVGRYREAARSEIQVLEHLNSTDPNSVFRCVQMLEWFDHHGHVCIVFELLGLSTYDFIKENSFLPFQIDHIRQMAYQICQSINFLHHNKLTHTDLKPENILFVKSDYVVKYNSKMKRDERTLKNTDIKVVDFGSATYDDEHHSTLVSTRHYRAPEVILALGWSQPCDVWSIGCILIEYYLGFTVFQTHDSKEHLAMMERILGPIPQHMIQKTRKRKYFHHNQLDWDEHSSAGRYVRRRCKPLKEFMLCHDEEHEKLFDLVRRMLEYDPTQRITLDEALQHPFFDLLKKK
Summary of the method: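 FP readout: Orange Transcreener ADP2 tracer (4 nM) plus ADP antibody, read after 30 min at room temperature. Kinase step: 6.25 nM Clk4, 100 uM RS peptide, 1 uM ATP, pH 7.5, 1 h.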

[5] = qHTS Assay for Identification of Small Molecule Agonists for Thrombopoietin (TPO) Signaling Pathway (AID 917); conditions: TPO signaling pathway reporter cells, agonist qHTS, stimulated with TPO at its EC50; series mostly up to 38.5 µM
Summary of the method: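 Ba/F3 (mouse) + hTPO receptor + GpIIb-promoter luciferase; IL-3 withdrawn overnight; compound + 26 pM TPO (EC50), 24 hrs, 37 C, 5% CO2; Steadylite luminescence, 10 min RT.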

Measured: Potency

C[C@@H]1CCC[C@H](C)N1NC(=O)c1ccc(Cl)c(S(N)(=O)=O)c1
inactive: [1] | [2] | [3] | ATS95 | CP203 | CP211 | CP215 | CP217 | CP237 | CP252 | CP315 | CP325 | CP335 | GB4 | N140 | P93_24 | SC27B | TAB109

COc1cccc(Cn2c(=O)cnc3cnc(N4CCN(C)CC4)nc32)c1
inactive: [4]

Cc1cnc(CNc2ncnc3ccc(-c4ccccc4C(F)(F)F)cc23)cn1
inactive: [4]

C=C(NC(=O)C(=C)NC(=O)c1csc(C2=NC3c4csc(n4)C4NC(=O)c5csc(n5)C(C(C)(O)C(C)O)NC(=O)C5CSC(=N5)C(=CC)NC(=O)C(C(C)O)NC(=O)c5csc(n5)C3(CC2)NC(=O)C(C)NC(=O)C(=C)NC(=O)C(C)NC(=O)C(C(C)CC)NC2C=Cc3c(C(C)O)cc(nc3C2O)C(=O)OC4C)n1)C(N)=O (configuration not stated)
inactive: [3]

COc1ccccc1CNc1cc(-c2cccc(C#N)c2)ncn1
inactive: [4]

C[N+](C)(C)CC(O)CC(=O)O (configuration not stated)
inactive: [1] | [2] | [3] | ATS95 | CP203 | CP211 | CP215 | CP217 | CP237 | CP252 | CP315 | CP325 | CP335 | GB4 | N140 | P93_24 | SC27B | TAB109

CN1CCN(c2ncc3nc(-c4ccccc4)c(=O)n(C4CC4)c3n2)CC1
inactive: [4]

COc1ccccc1-c1ccc2ncnc(NCc3ccccc3)c2c1
active: [4] 2.82 µM

COCCn1c(=O)c(C)nc2cnc(Nc3ccccc3)nc21
inactive: [4]

COc1ccccc1CNc1ncnc2ccc(-c3cccc(C#N)c3)cc12
inactive: [4]

CC(C)(S)[C@H](N)C(=O)O
inactive: [3] inactive [at 4.49 µM]

Oc1ccc2c(c1)OCC1(O)Cc3cc(O)c(O)cc3C21 (configuration not stated)
inactive: [3]

CN1C(CC(=O)c2ccccc2)CCCC1CC(O)c1ccccc1 (configuration not stated)
inactive: [3]

CN(C)CC/C=C1\c2ccccc2CSc2ccccc21
inactive: [1] | [2] | [3]

FC(F)(F)c1ccccc1-c1ccc2ncnc(N3CCOCC3)c2c1
inactive: [4]

C#C[C@]1(O)CCC2C3CCC4=C(CCC(=O)C4)C3CC[C@@]21C (some centres not stated)
inactive: [3]

COc1ccccc1CNc1ncnc2ccc(-c3ccoc3)cc12
active: [4] 0.141 µM

CN1CCCC[C@@H]1CCN1c2ccccc2Sc2ccc(S(C)=O)cc21 (some centres not stated)
inactive: [1] | [2] | ATS95 | CP203 | CP211 | CP215 | CP217 | CP237 | CP252 | CP315 | CP325 | CP335 | GB4 | N140 | P93_24 | SC27B | TAB109

CN1[C@@H]2CC[C@H]1CC(OC(=O)[C@@H](O)c1ccccc1)C2 (some centres not stated)
inactive: [5] | [2] | ATS95 | CP203 | CP211 | CP215 | CP217 | CP237 | CP252 | CP315 | CP325 | CP335 | GB4 | N140 | P93_24 | SC27B | TAB109

CC[C@@]12CCCN3CCc4c(n(c5ccccc45)C(=O)C1)[C@H]32
inactive: [1] | ATS95 | CP203 | CP211 | CP215 | CP217 | CP237 | CP252 | CP315 | CP325 | CP335 | GB4 | N140 | P93_24 | SC27B | TAB109

CCCCCN(CCCCC)C(=O)[C@H](CCC(=O)O)NC(=O)c1ccc(Cl)c(Cl)c1
inactive: [5]

CCCN(CCC)C(=O)[C@@H](CCC(=O)O)NC(=O)c1ccccc1
inactive: [5] | [1] | ATS95 | CP203 | CP211 | CP215 | CP217 | CP237 | CP252 | CP315 | CP325 | CP335 | GB4 | N140 | P93_24 | SC27B | TAB109

C=CCc1ccccc1OC[C@H](O)CNC(C)C
inactive: [5]

N[C@@H](CO)C(=O)NNCc1ccc(O)c(O)c1O
inactive: [2] | ATS95 | CP203 | CP211 | CP215 | CP217 | CP237 | CP252 | CP315 | CP325 | CP335 | GB4 | N140 | P93_24 | SC27B | TAB109

COc1ccc([C@H]2Sc3ccccc3N(CCN(C)C)C(=O)[C@H]2OC(C)=O)cc1
inactive: [5]

O[C@@](CCN1CCCCC1)(c1ccccc1)C1CCCCC1
inactive: [5]

O=C(C1CCCCC1)N1CC(=O)N2CCc3ccccc3[C@@H]2C1
inactive: [1] | [2]

CC[C@]1(C)CC(=O)NC1=O
inactive: [5] | [1] | [2] | ATS95 | CP211 | CP215 | CP217 | CP237 | CP252 | CP315 | CP325 | CP335 | GB4 | N140 | P93_24 | SC27B | TAB109

C[C@@](N)(Cc1ccc(O)c(O)c1)C(=O)O
inactive: [5]

CN(C)[C@@H]1C(=O)C(C(N)=O)=C(O)[C@]2(O)C(=O)C3=C(O)c4c(O)ccc(Cl)c4[C@H](O)[C@H]3C[C@@H]12
inactive: [5] | [1] | [2] | CP203 | CP211 | CP215 | CP217 | CP252 | CP315 | CP325 | N140 | SC27B
